From PubChem BioAssay
Results filed as inconclusive are left out. Active and inactive are the calls of the source. Unless noted, how the calls were made is not given here.

Columns and labels:
[1] = reducers of polyQ inclusions in PC12 cells, cell-based, NGF-treated PC12, GFPQ80 (AID 1614); conditions: PC12 NGF-treated GFP-polyQ80 inclusion reduction;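 further: lower means fewer inclusions and 0 means no inclusions at all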
[2] = tested on: Neuropilin-2 / VEGF-C interaction (human); assay: inhibitors of NRP2–VEGF-C binding, biochemical, microplate binding format, z-score (AID 743281); conditions: microplate NRP2/VEGF-C binding assay; stronger effect = lower value
[3] = growth inhibition of DIPG glioma cells, dose response, cell-based, SU-DIPG-XVII, MIPE5.0, CellTiter-Glo, qHTS (AID 1347060; cut-off not given, nearly all actives have AC50 up to about 26 µM); conditions: SU-DIPG-XVII viability, CellTiter-Glo ATP luminescence
[4] = growth inhibition of DIPG glioma cells, dose response, cell-based, SU-DIPG-XIII, MIPE4.0, CellTiter-Glo, qHTS (AID 1347061; cut-off not given, nearly all actives have AC50 up to about 37 µM;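 further: cells exposed to compound for 48 hours before readout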); conditions: SU-DIPG-XIII viability, CellTiter-Glo ATP luminescence
[5] = growth inhibition of DIPG glioma cells, dose response, cell-based, JHH-DIPG-1, MIPE4.0, CellTiter-Glo, qHTS (AID 1347062; cut-off not given, nearly all actives have AC50 up to about 27 µM); conditions: JHH-DIPG-1 viability, CellTiter-Glo ATP luminescence
[6] = growth inhibition of DIPG glioma cells, dose response, cell-based, SU-DIPG-XIII, MIPE5.0, CellTiter-Glo, qHTS (AID 1347064; cut-off not given, nearly all actives have AC50 up to about 23 µM;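 on AC50: cells exposed to compound for 48 hours before the viability read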); conditions: SU-DIPG-XIII viability, CellTiter-Glo ATP luminescence
[7] = SU-DIPG-VI glioma cell viability, MIPE4.0 library, CellTiter-Glo luminescence, qHTS (AID 1347066; cut-off not given, nearly all actives have AC50 up to about 30 µM;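 further: cells exposed to compound for 48 hours before readout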); conditions: CellTiter-Glo ATP luminescence
[8] = JHH-DIPG-1 glioma cell viability, MIPE5.0 library, CellTiter-Glo luminescence, qHTS (AID 1347067; cut-off not given, nearly all actives have AC50 up to about 26 µM;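 further: cells exposed to compound for 48 hours before readout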); conditions: JHH-DIPG-1 glioma viability, CellTiter-Glo ATP luminescence
[9] = growth inhibition of DIPG glioma cells, dose response, cell-based, SU-DIPG-IV, MIPE4.0, CellTiter-Glo, qHTS (AID 1347063; cut-off not given, nearly all actives have AC50 up to about 30 µM;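 further: compound exposure lasted 48 hours before the viability readout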); conditions: SU-DIPG-IV viability, CellTiter-Glo ATP luminescence
[10] = viability loss in pontine glioma line – cell-based, SU-DIPG-XXV, MIPE5.0, CellTiter-Glo, qHTS, dose response (AID 1347065; cut-off not given, nearly all actives have AC50 up to about 26 µM;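 further: cells exposed to compound for 48 hours before ATP readout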); conditions: CellTiter-Glo ATP luminescence
[11] = circadian clock period modulators, cell-based, LOPAC library, luminescence reporter (AID 2774); conditions: circadian reporter cells, at 7 µM, actives lie on both sides;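 further: values are relative to mean of DMSO wells on each plate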
[12] = Cy5 fluorescence quenching or enhancement artefacts, artefact control for HCV NS3 helicase inhibitor project, biochemical, LOPAC1280 (AID 687037); conditions: Cy5-DNA-NS3h complex fluorescence interference counterscreen
[13] = phospholipid biosynthesis inhibitors in animal cells, primary screen, cell-based, LOPAC library, screen 4 (AID 1347384); conditions: phospholipid biosynthesis inhibition screen, at 10 µM
[14] = molecular target: ATP-dependent translocase ABCB1 (Homo sapiens) (UniProt P08183); assay: MDR1 (ABCB1) efflux transporter inhibition, cell-based (AID 377; in the data active means fluorescence slope change above about 50%); conditions: MDR1-expressing cells, fluorescent substrate accumulation slope; stronger effect = higher value; concentration not given here
[15] = tested on: Aerobactin synthetase IucA (Klebsiella pneumoniae); assay: IucA aerobactin synthetase inhibitors, biochemical, Tocris library, absorbance (AID 1345561); conditions: purified IucA enzyme assay, absorbance (OD) read-out; stronger effect = lower value;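 tested at 8 µM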;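 further: 100% = enzyme without compound and 0% = no enzyme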
[16] = SU-DIPG-XXV glioma cell viability, MIPE5.0 library, qHTS (AID 1347068; cut-off not given, nearly all actives have IC50 up to about 30 µM)

Chain of ATP-dependent translocase ABCB1 (Homo sapiens) (P08183 whole entry, looked up): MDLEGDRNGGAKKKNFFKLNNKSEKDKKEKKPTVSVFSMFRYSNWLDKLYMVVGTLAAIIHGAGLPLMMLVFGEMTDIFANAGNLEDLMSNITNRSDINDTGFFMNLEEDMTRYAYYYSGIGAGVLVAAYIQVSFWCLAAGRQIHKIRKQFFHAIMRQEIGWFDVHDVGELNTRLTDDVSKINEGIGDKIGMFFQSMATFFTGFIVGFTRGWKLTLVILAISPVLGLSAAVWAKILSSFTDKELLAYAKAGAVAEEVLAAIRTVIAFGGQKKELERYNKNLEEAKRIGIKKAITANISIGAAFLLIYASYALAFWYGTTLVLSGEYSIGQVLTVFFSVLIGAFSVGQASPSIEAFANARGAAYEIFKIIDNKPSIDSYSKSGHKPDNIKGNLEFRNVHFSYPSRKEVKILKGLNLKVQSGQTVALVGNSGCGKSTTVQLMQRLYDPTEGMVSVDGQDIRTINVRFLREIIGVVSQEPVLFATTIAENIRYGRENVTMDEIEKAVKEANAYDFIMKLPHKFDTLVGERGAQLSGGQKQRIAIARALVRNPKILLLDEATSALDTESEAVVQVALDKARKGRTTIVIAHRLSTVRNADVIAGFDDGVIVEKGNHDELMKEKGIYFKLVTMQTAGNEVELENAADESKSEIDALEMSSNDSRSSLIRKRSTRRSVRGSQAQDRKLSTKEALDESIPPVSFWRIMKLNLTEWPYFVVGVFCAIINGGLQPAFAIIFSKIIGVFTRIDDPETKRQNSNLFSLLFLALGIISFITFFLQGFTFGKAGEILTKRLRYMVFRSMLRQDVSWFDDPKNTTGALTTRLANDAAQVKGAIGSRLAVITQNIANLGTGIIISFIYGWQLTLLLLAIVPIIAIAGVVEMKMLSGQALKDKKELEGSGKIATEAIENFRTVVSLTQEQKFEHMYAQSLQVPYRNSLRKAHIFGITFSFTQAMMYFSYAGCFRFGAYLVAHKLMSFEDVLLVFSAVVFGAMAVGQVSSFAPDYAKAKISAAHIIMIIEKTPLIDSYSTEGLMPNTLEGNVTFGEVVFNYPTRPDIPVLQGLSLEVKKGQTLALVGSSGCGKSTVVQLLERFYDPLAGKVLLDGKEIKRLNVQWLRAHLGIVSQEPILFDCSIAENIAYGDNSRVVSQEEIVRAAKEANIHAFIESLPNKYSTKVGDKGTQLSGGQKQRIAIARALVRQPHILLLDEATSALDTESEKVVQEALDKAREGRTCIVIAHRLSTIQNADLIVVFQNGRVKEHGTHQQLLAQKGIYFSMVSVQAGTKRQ

CN(C)CCN(Cc1ccccc1)c1ccccn1
inclusion score [1]: 2 | z-score [2]: -0.192 (inactive)

CCC(=O)O[C@]1(C(=O)CCl)[C@@H](C)C[C@H]2[C@@H]3CCC4=CC(=O)C=C[C@]4(C)[C@@]3(F)[C@@H](O)C[C@@]21C
outcome [3]: inactive | outcome [4]: inactive | outcome [5]: inactive | outcome [6]: inactive | outcome [7]: inactive | outcome [8]: inactive

C[C@@H]1CC(=O)NN=C1c1ccc(NN=C(C#N)C#N)cc1
AC50 [9]: 23.5 µM (active) | AC50 [6]: 18.6 µM (active) | AC50 [10]: 9.34 µM (active)

CCN(CC)CC(=O)Nc1c(C)cccc1C
inclusion score [1]: 2 | period change [11]: -0.265 h (inactive) | fluorescence ratio (interference) [12]: 1 (inactive) | z-score [2]: 1.47 (inactive) | outcome [13]: inactive

C[C@@H](O)[C@H]1C(=O)N2C(C(=O)O)=C(S[C@@H]3CN[C@H](C(=O)N(C)C)C3)[C@H](C)[C@H]12
z-score [2]: -0.132 (inactive)

CN1CCN(CCCN2c3ccccc3Sc3ccc(C(F)(F)F)cc32)CC1
fluorescence slope change [14]: 134% (active) | period change [11]: 0.025 h (inactive) | fluorescence ratio (interference) [12]: 0.9 (inactive) | z-score [2]: 0.311 (inactive) | AC50 [4]: 18.7 µM (active) | outcome [5]: inactive | AC50 [10]: 18.6 µM (active) | outcome [7]: inactive | AC50 [8]: 23.5 µM (active) | outcome [13]: inactive

COc1ccccc1N1CCN(CCCNc2cc(=O)n(C)c(=O)n2C)CC1
period change [11]: 0.18 h (inactive) | fluorescence ratio (interference) [12]: 1 (inactive) | z-score [2]: -0.551 (inactive) | remaining activity [15]: 103% (inactive) | outcome [13]: inactive

Cc1c(OCC(F)(F)F)ccnc1CS(=O)c1nc2ccccc2[nH]1 (configuration not stated)
inclusion score [1]: 2 | period change [11]: -0.035 h (inactive) | fluorescence ratio (interference) [12]: 1 (inactive) | z-score [2]: 0.0966 (inactive) | remaining activity [15]: 87.5% (inactive) | outcome [3]: inactive | outcome [9]: inactive | outcome [6]: inactive | outcome [10]: inactive | outcome [7]: inactive | outcome [16]: inactive | outcome [13]: inactive

CC(=O)OCC(=O)[C@@]1(O)CC[C@H]2[C@@H]3CCC4=CC(=O)CC[C@]4(C)[C@H]3C(=O)C[C@@]21C
period change [11]: -0.03 h (inactive) | fluorescence ratio (interference) [12]: 0.9 (inactive) | outcome [4]: inactive | outcome [5]: inactive | outcome [9]: inactive | outcome [10]: inactive | outcome [7]: inactive | outcome [8]: inactive | outcome [16]: inactive | outcome [13]: inactive

CCOC(=O)N1CCC(=C2c3ccc(Cl)cc3CCc3cccnc32)CC1
period change [11]: -0.1 h (inactive) | fluorescence ratio (interference) [12]: 1 (inactive) | z-score [2]: 0.735 (inactive) | remaining activity [15]: 99.4% (inactive) | outcome [4]: inactive | outcome [5]: inactive | AC50 [9]: 18.7 µM (active) | outcome [13]: inactive

O=C(c1ccccc1)c1ccc2n1CCC2C(=O)O (configuration not stated)
inclusion score [1]: 2 | period change [11]: -0.025 h (inactive) | fluorescence ratio (interference) [12]: 1 (inactive) | z-score [2]: -0.0903 (inactive) | outcome [3]: inactive | AC50 [4]: 8.33 µM (active) | outcome [5]: inactive | outcome [9]: inactive | outcome [6]: inactive | outcome [10]: inactive | outcome [7]: inactive | outcome [8]: inactive | outcome [16]: inactive | outcome [13]: inactive

CCOC(=O)C1=C(COCCN)NC(C)=C(C(=O)OC)C1c1ccccc1Cl (configuration not stated)
z-score [2]: -0.363 (inactive) | remaining activity [15]: 107% (inactive)

NC(N)=NC(=O)c1nc(Cl)c(N)nc1N
inclusion score [1]: 2 | period change [11]: 0.02 h (inactive) | fluorescence ratio (interference) [12]: 0.9 (inactive) | z-score [2]: -0.147 (inactive) | remaining activity [15]: 101% (inactive) | outcome [3]: inactive | AC50 [4]: 14.8 µM (active) | outcome [5]: inactive | outcome [6]: inactive | outcome [10]: inactive | outcome [7]: inactive | outcome [8]: inactive | outcome [16]: inactive | outcome [13]: inactive

CCCN1C[C@H](CSC)C[C@@H]2c3cccc4[nH]cc(c34)C[C@H]21
fluorescence slope change [14]: 72.8% (active) | inclusion score [1]: 2 | period change [11]: 0.02 h (inactive) | fluorescence ratio (interference) [12]: 1 (inactive) | outcome [13]: inactive
